Source: the supplement of paper PMC8728848
This is one part of a sample in which the strongest signals are shown more often than they occur.

Legend:
Test in all cases: glycan array binding signal (z-score within array); higher = stronger binding
Conditions in all cases: glycan notation: IUPAC condensed, linker removed
Gal6S(b1-4)GlcNAc6S = target: Gal6S(b1-4)GlcNAc6S
In short: (§1)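 The Consortium for Functional Glycomics database supplied 3228 glycan arrays, of which those lacking an available protein sequence were dropped. The binding signal, a within-array Z-score, was averaged across arrays of the same protein sequence and across linkers. Negative scores can be read as non-binding.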

GalNAc(b1-6)GalNAc = target: GalNAc(b1-6)GalNAc
In short: as §1

Glc(b1-6)Glc = target: Glc(b1-6)Glc
In short: as §1

GlcA(b1-3)GlcNAc = target: GlcA(b1-3)GlcNAc
In short: as §1

[1] = target: GlcNAc(a1-4)Gal(b1-4)GlcNAc(b1-3)Gal(b1-4)[Fuc(a1-3)]GlcNAc(b1-3)Gal(b1-4)[Fuc(a1-3)]GlcNAc
In short: as §1

[2] = target: GlcNAc(b1-2)Man(a1-3)[GlcNAc(b1-4)][GlcNAc(b1-2)Man(a1-6)]Man(b1-4)GlcNAc(b1-4)GlcNAc
In short: as §1

[3] = target: GlcNAc(b1-2)[GlcNAc(b1-4)]Man(a1-3)[GlcNAc(b1-4)][GlcNAc(b1-2)Man(a1-6)]Man(b1-4)GlcNAc(b1-4)GlcNAc
In short: as §1

[4] = target: Neu5Ac(a2-3)Gal(b1-3)GalNAc(b1-3)Gal(a1-4)Gal(b1-4)Glc
In short: as §1

[5] = target: Neu5Ac(a2-3)Gal(b1-3)GlcNAc(b1-3)Gal(b1-3)GlcNAc
In short: as §1

[6] = target: Neu5Ac(a2-3)Gal(b1-3)[Fuc(a1-4)]GlcNAc(b1-3)Gal(b1-3)[Fuc(a1-4)]GlcNAc
In short: as §1

[7] = target: Neu5Ac(a2-3)Gal(b1-4)GlcNAc(b1-3)Gal(b1-3)GlcNAc
In short: as §1

[8] = target: Neu5Ac(a2-3)Gal(b1-4)GlcNAc(b1-6)[Neu5Ac(a2-3)Gal(b1-3)]GalNAc
In short: as §1

[9] = target: Neu5Ac(a2-3)Gal(b1-4)[Fuc(a1-3)]GlcNAc(b1-3)GalNAc
In short: as §1

[10] = target: Neu5Ac(a2-3)Gal(b1-4)[Fuc(a1-3)]GlcNAc(b1-6)[Gal(b1-3)]GalNAc
In short: as §1

[11] = target: Neu5Ac(a2-3)[GalNAc(b1-4)]Gal(b1-4)GlcNAc(b1-3)GalNAc
In short: as §1

[12] = target: Neu5Ac(a2-6)Gal(b1-4)GlcNAc(b1-2)Man(a1-3)[GlcNAc(b1-2)Man(b1-4)GlcNAc(b1-2)Man(a1-6)]Man(b1-4)GlcNAc(b1-4)GlcNAc
In short: as §1

[13] = target: Neu5Ac(a2-6)Gal(b1-4)GlcNAc(b1-2)Man(a1-3)[Man(a1-6)]Man(b1-4)GlcNAc(b1-4)GlcNAc
In short: as §1

[14] = target: Neu5Ac(a2-6)Gal(b1-4)GlcNAc(b1-3)Gal(b1-4)GlcNAc(b1-3)Gal(b1-4)GlcNAc
In short: as §1

[15] = target: Neu5Ac(a2-6)Gal(b1-4)GlcNAc(b1-3)Gal(b1-4)[Fuc(a1-3)]GlcNAc(b1-3)Gal(b1-4)[Fuc(a1-3)]GlcNAc
In short: as §1

[16] = target: Neu5Ac(a2-8)Neu5Ac(a2-3)[Gal(b1-3)GalNAc(b1-4)]Gal(b1-4)Glc
In short: as §1

[17] = target: Fuc(a1-2)Gal(b1-3)GalNAc(a1-3)[Fuc(a1-2)]Gal(b1-4)GlcNAc
In short: as §1

[18] = target: Fuc(a1-2)Gal(b1-4)Fuc(a1-3)]GlcNAc(b1-2)Man(a1-3)[Fuc(a1-2)Gal(b1-4)[Fuc(a1-3)]GlcNAc(b1-2)Man(a1-6)]Man(b1-4)GlcNAc(b1-4)GlcNAc
In short: as §1

[19] = target: Fuc(a1-2)Gal(b1-4)GlcNAc(b1-2)Man(a1-3)[Fuc(a1-2)Gal(b1-4)GlcNAc(b1-2)Man(a1-6)]Man(b1-4)GlcNAc(b1-4)[Fuc(a1-6)]GlcNAc
In short: as §1

[20] = target: Fuc(a1-2)Gal(b1-4)GlcNAc(b1-3)GalNAc
In short: as §1

[21] = target: Fuc(a1-2)Gal(b1-4)[Fuc(a1-3)]GlcNAc(b1-3)GalNAc
In short: as §1

[22] = target: Fuc(a1-2)[Gal(a1-3)]Gal(b1-3)GalNAc(b1-3)Gal(a1-4)Gal(b1-4)Glc
In short: as §1

[23] = target: Fuc(a1-2)[GalNAc(a1-3)]Gal
In short: as §1

[24] = target: Fuc(a1-2)[GalNAc(a1-3)]Gal(b1-4)[Fuc(a1-3)]GlcNAc(b1-3)GalNAc
In short: as §1

[25] = target: Fuc(a1-3)[Gal(b1-4)]GlcNAc(b1-2)Man(a1-3)[Fuc(a1-3)[Gal(b1-4)]GlcNAc(b1-2)Man(a1-6)]Man(b1-4)GlcNAc(b1-4)[Fuc(a1-6)]GlcNAc
In short: as §1

Gal(b1-2)Gal = target: Gal(b1-2)Gal
In short: as §1

Gal(b1-3)GlcNAc = target: Gal(b1-3)GlcNAc
In short: as §1

Gal(b1-3)GlcNAc(b1-2)Man = target: Gal(b1-3)GlcNAc(b1-2)Man
In short: as §1

[26] = target: Gal(b1-3)GlcNAc(b1-2)Man(a1-3)[Gal(b1-3)GlcNAc(b1-2)Man(a1-6)]Man(b1-4)GlcNAc(b1-4)GlcNAc
In short: as §1

[27] = target: Gal(b1-3)GlcNAc(b1-3)Gal(b1-4)Glc
In short: as §1

[28] = target: Gal(b1-3)[Fuc(a1-4)]GlcNAc(b1-3)Gal(b1-3)[Fuc(a1-4)]GlcNAc
In short: as §1

Gal(b1-4)GlcNAc(b1-2)Man = target: Gal(b1-4)GlcNAc(b1-2)Man
In short: as §1

[29] = target: Gal(b1-4)GlcNAc(b1-2)Man(a1-3)[Gal(b1-4)GlcNAc(b1-2)Man(a1-6)]Man(b1-4)GlcNAc(b1-4)GlcNAc
In short: as §1

[30] = target: Gal(b1-4)GlcNAc(b1-2)[Gal(b1-4)GlcNAc(b1-6)]Man(a1-6)[GlcNAc(b1-4)][Gal(b1-4)GlcNAc(b1-2)Man(a1-3)]Man(b1-4)GlcNAc(b1-4)GlcNAc
In short: as §1

[31] = target: Gal(b1-4)GlcNAc(b1-3)Gal(b1-4)GlcNAc
In short: as §1

[32] = target: Gal(b1-4)GlcNAc(b1-3)Gal(b1-4)GlcNAc(b1-3)Gal(b1-4)GlcNAc(b1-2)Man(a1-3)[Gal(b1-4)GlcNAc(b1-3)Gal(b1-4)GlcNAc(b1-3)Gal(b1-4)GlcNAc(b1-2)Man(a1-6)]Man(b1-4)GlcNAc(b1-4)GlcNAc
In short: as §1

[33] = target: Gal(b1-4)GlcNAc(b1-3)Gal(b1-4)GlcNAc(b1-3)Gal(b1-4)GlcNAc(b1-3)Gal(b1-4)GlcNAc(b1-3)Gal(b1-4)GlcNAc(b1-2)Man(a1-3)[Gal(b1-4)GlcNAc(b1-3)Gal(b1-4)GlcNAc(b1-3)Gal(b1-4)GlcNAc(b1-3)Gal(b1-4)GlcNAc(b1-3)Gal(b1-4)GlcNAc(b1-2)Man(a1-6)]Man(b1-4)GlcNAc(b1-4)[Fuc(a1-6)]GlcNAc
In short: as §1

Gal3S(b1-3)GlcNAc = target: Gal3S(b1-3)GlcNAc
In short: as §1

[34] = target: Gal3S(b1-3)[Fuc(a1-4)]GlcNAc
In short: as §1

[35] = target: GlcNAc(b1-2)[GlcNAc(b1-4)]Man(a1-3)[GlcNAc(b1-2)Man(a1-6)]Man(b1-4)GlcNAc(b1-4)GlcNAc
In short: as §1

[36] = target: GlcNAc(b1-3)Gal(b1-4)GlcNAc(b1-3)[GlcNAc(b1-3)Gal(b1-4)GlcNAc(b1-3)]GalNAc
In short: as §1

[37] = target: Kdn(a2-3)Gal(b1-4)[Fuc(a1-3)]GlcNAc
In short: as §1

[38] = target: Neu5Ac(a2-3)Gal(b1-3)[Neu5Ac(a2-6)]GlcNAc(b1-3)[Fuc(a1-3)[Gal(b1-4)]GlcNAc(b1-6)]Gal(b1-4)Glc
In short: as §1

B1: rPitB (Streptococcus pneumoniae), A0A0I7U739 (protein)
chain: MSEIEIINAKKIYHDVPVIENLNITIPKGSLFTLLGASGCGKTTLLRMIAGFNSIKDGEFYFDDTKINNMEPSKRNIGLVFQNYAIFPHLTVRDNVAFGLMQKKVPKEELIQQTNKYLELMQIAQYAD
- glycan array binding signal (z-score) (Gal6S(b1-4)GlcNAc6S): 0.24
- glycan array binding signal (z-score) (GalNAc(b1-6)GalNAc): -0.608
- glycan array binding signal (z-score) (Glc(b1-6)Glc): -0.176
- glycan array binding signal (z-score) (GlcA(b1-3)GlcNAc): 5.72
- glycan array binding signal (z-score) [1]: 3.89
- glycan array binding signal (z-score) [2]: -0.914
- glycan array binding signal (z-score) [3]: -1.01
- glycan array binding signal (z-score) [4]: -0.604
- glycan array binding signal (z-score) [5]: -0.301
- glycan array binding signal (z-score) [6]: 2.33
- glycan array binding signal (z-score) [7]: -0.394
- glycan array binding signal (z-score) [8]: 0.027
- glycan array binding signal (z-score) [9]: 4.13
- glycan array binding signal (z-score) [10]: 2.86
- glycan array binding signal (z-score) [11]: -0.463
- glycan array binding signal (z-score) [12]: -0.255
- glycan array binding signal (z-score) [13]: 0.505
- glycan array binding signal (z-score) [14]: 0.323
- glycan array binding signal (z-score) [15]: 0.032
- glycan array binding signal (z-score) [16]: -0.053

B2: Epa20 (Candida glabrata) (protein)
chain: MGSSHHHHHHSSGLVPRGSHMASSNIPNNYPLGCSNKYSGHLPGLKMELYSYNYVNPRHPDPQNPGKLDQLYDPNLLGTYECFDSSYKDINYPRVGYKSKTLIGRSDGVSGILNFNFVPPWGCMPQKGQLPPAYNFKSNITLSNFTMILFGYFKPKISGNHIFSLHGDDLIYLNFGAGNAFDCCRQESSADNFGNYQAFSLWGINWEKKTLTVYLDMNTYYPIRIFYNNRDYQAIFNFSFKTEFDSSPVIDFQDYFFFLRDIDGGCPGEV
- glycan array binding signal (z-score) [17]: -0.278
- glycan array binding signal (z-score) [18]: 3.16
- glycan array binding signal (z-score) [19]: -0.005
- glycan array binding signal (z-score) [20]: -0.072
- glycan array binding signal (z-score) [21]: 4.96
- glycan array binding signal (z-score) [22]: -0.067
- glycan array binding signal (z-score) [23]: -0.452
- glycan array binding signal (z-score) [24]: 3.14
- glycan array binding signal (z-score) [25]: 0.822
- glycan array binding signal (z-score) (Gal(b1-2)Gal): -0.763
- glycan array binding signal (z-score) (Gal(b1-3)GlcNAc): -0.446
- glycan array binding signal (z-score) (Gal(b1-3)GlcNAc(b1-2)Man): 0.049
- glycan array binding signal (z-score) [26]: 0.704
- glycan array binding signal (z-score) [27]: -0.669
- glycan array binding signal (z-score) [28]: -0.28
- glycan array binding signal (z-score) (Gal(b1-4)GlcNAc(b1-2)Man): -0.114
- glycan array binding signal (z-score) [29]: -0.534
- glycan array binding signal (z-score) [30]: -0.48
- glycan array binding signal (z-score) [31]: -0.384
- glycan array binding signal (z-score) [32]: 3.18
- glycan array binding signal (z-score) [33]: 6.07
- glycan array binding signal (z-score) (Gal3S(b1-3)GlcNAc): -0.241
- glycan array binding signal (z-score) [34]: 0.569
- glycan array binding signal (z-score) (Gal6S(b1-4)GlcNAc6S): 0.939
- glycan array binding signal (z-score) [1]: 0.435
- glycan array binding signal (z-score) [35]: -0.31
- glycan array binding signal (z-score) [36]: 0.532
- glycan array binding signal (z-score) [37]: 0.229
- glycan array binding signal (z-score) [5]: -0.76
- glycan array binding signal (z-score) [38]: 2.49
